PubChem BioAssay AID1445 (SRMLSC, 2008)
The campaign covered roughly 220,000 compounds. About 910 (0.41%) were called active. Shown is part of a subset that was picked to be rich in actives. Potency and affinity values are given separately. Values without a mark were called inactive.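 The calls were made as follows: active = primary inhibition above the hit cutoff, then over 50% inhibition at one or more dose response concentrations (cut at about 23% in these data, passing the limit was not always enough); inconclusive = conflicting primary data, or primary hits not chosen for dose response; inactive = low primary inhibition, or under 50% at every dose.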

The compounds below were run against Aminopeptidase N (Plasmodium falciparum (isolate 3D7)) (UniProt O96935) (assay: P. falciparum M1AAP inhibitors, biochemical, fluorogenic H-Leu-NHMec substrate, 1536-well (AID 1445;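 also: plate controls were DMSO full reaction for no effect and no enzyme background for full effect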)). Conditions: recombinant M1AAP, H-Leu-NHMec fluorogenic kinetic assay; at 30 µM, stronger effect = higher value unless noted.
Aminopeptidase N (Plasmodium falciparum (isolate 3D7)), sequence (O96935 whole entry, looked up): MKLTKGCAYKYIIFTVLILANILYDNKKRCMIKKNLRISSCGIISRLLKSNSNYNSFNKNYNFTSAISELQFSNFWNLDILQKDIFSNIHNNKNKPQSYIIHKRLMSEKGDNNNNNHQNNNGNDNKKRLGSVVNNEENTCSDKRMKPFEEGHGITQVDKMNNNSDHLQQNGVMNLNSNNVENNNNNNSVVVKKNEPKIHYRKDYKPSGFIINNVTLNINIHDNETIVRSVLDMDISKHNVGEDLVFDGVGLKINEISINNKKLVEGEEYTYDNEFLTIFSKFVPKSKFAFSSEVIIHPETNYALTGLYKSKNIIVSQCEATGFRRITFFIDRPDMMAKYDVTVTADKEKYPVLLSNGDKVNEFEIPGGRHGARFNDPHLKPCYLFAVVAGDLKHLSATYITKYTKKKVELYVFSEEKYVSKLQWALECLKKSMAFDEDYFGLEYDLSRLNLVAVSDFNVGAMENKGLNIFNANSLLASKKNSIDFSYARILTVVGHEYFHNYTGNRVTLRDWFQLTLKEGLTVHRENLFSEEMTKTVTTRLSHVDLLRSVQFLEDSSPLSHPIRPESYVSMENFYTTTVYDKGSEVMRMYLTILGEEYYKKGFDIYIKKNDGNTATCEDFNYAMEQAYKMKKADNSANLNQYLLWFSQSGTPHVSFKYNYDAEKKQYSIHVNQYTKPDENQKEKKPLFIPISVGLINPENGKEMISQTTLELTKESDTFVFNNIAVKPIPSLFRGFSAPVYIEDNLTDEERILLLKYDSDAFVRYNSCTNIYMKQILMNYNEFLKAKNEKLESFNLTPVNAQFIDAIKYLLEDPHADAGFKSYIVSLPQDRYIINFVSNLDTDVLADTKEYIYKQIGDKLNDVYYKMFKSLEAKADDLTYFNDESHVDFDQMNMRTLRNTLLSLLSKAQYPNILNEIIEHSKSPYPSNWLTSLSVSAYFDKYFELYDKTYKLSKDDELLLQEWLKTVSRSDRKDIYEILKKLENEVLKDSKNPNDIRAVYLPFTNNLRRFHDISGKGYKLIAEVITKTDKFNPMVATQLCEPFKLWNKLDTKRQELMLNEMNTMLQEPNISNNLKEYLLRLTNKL
`C/C(=N\NC(=O)CCn1nnc2ccccc21)c1cccs1` showed an inhibition of 0%. `COCCCN1C(=O)c2[nH]nc(-c3cc(C)cc(C)c3O)c2C1c1ccc(O)c(OC)c1` (configuration not stated) showed an inhibition of 6.71%. `COc1ccccc1NS(=O)(=O)c1ccc(Cl)c(NC(=S)NC(=O)C2CCCC2)c1` gave an inhibition of 6.44%. Compound `COC(=O)Cc1c(C)c2ccc(OC(C)C)cc2oc1=O` has an inhibition of 4.34%. `CCOc1cc(OCC)nc(S(C)(=O)=O)n1` was tested, and the inhibition was 2.35%. For `Cc1ccccc1OCC(=O)Nc1ccc2oc(=O)ccc2c1`, the inhibition was 16.6%. `CCOC(=O)C1=C2NC(=O)c3ccccc3N2C(=O)C1` showed an inhibition of 7.37%. In the case of `CCC(C)(C)n1nnnc1C(c1ccc2ncccc2c1)N1CCCCCC1` (configuration not stated), the inhibition was 4.86%. For `CN1CCN(c2ccc(NC(=O)c3ccccc3Br)cc2)CC1`, the inhibition was 3.56%. In the case of `Cc1cc(C)n(-c2cc(-n3nc(C)cc3C)ncn2)n1`, the inhibition was 7.79%. For `CCc1c(C)c2cc(Cl)c(O)c(CN3CCCCC3)c2oc1=O`, the inhibition was -1.01%. With `Cc1ccc(S(=O)(=O)N(C)C)cc1NC(=O)Nc1ccccc1` the inhibition was 3.2%. `Cc1ccc(-c2nc(SCC(=O)NCCN3C(=O)CSC3=O)[nH]c2-c2ccc(C)cc2)cc1` gave an inhibition of -5.28%. Compound `COc1ccc(N=C2SC(CC(=O)Nc3ccc(F)cc3)C(=O)N2Cc2ccco2)cc1` (configuration not stated) has an inhibition of 5.55%. In the case of `CCOC(=O)Cc1nnc(NC(=O)CSc2nnc3c4ccccc4n(C(C)C)c3n2)s1`, the inhibition was 10.5%. Compound `Cc1ccc(Oc2ccc(OCC(=O)NC(C)C(=O)O)cc2)cc1` (configuration not stated) has an inhibition of 12.1%. With `Cc1ccc(/C=N/NC(=O)c2cccs2)cc1[N+](=O)[O-]` the inhibition was 5.44%. `Cc1ccc(C(=O)Nc2ccccc2-c2ccccc2)o1` was tested, and the inhibition was 5.46%. `COc1ccc(/C=C/C(=O)NC(=S)Nc2ccc(N3CCN(C(C)=O)CC3)cc2)cc1` gave an inhibition of 6.43%. `CC(C)CC(NC(=O)OC(C)(C)C)C(=O)NCc1ccccc1` (configuration not stated) was tested, and the inhibition was -0.35%. For `O=C(Nc1ccc(F)cc1F)c1ccccc1-c1ccccc1`, the inhibition was -1.46%. `Cc1ccc(N2C(=O)c3ccccc3C2=O)cc1Cl` was tested, and the inhibition was -2.81%. With `COCc1cc(C)nc(OCC(=O)N/N=C\c2cc(C)n(-c3cccc(C(F)(F)F)c3)c2C)c1C#N` the inhibition was 6.82%. For `Cc1ccc2c(c1)sc1ncc(NC(=O)c3ccc(F)cc3)c(=O)n12`, the inhibition was -0.5%. In the case of `N#Cc1nc(Cc2cccc3ccccc23)oc1NCCCN1CCOCC1`, the inhibition was 6.12%. Work on `O=C(O)CSCC(=O)Nc1ccc(-c2nc3ccccc3s2)cc1` yielded an inhibition of 7.28%. Work on `CN(Cc1cnccn1)Cc1nc(Cc2cccc(F)c2)no1` yielded an inhibition of 2.76%. `Cc1ccc(Nc2cc(-n3nc(C)cc3C)ncn2)c(C)c1` gave an inhibition of -27.3%. `CN(C)CCNc1oc(/C=C/c2ccccc2)nc1C#N` gave an inhibition of 20.7%. With `CCOc1ccc(S(=O)(=O)Nc2cc(Cl)ccc2O)cc1` the inhibition was 24.5% (active). Compound `COC(=O)COC(=O)c1ccc(-n2nnnc2SC)cc1` has an inhibition of -3%. Work on `CCCOc1ccc(C(=O)Nc2ccc(S(=O)(=O)Nc3onc(C)c3C)cc2)cc1` yielded an inhibition of -1.24%. For `COc1ccc(C(=O)NNC(=O)CSc2nnc(C)n2C)cc1`, the inhibition was 1%. In the case of `Cc1cc(=O)n(-c2ccc(Cl)cc2)c(=O)[nH]1`, the inhibition was -2%. Work on `COCc1cc(C)nc(N/N=C/c2ccc(-c3ccc(C(=O)O)c(Cl)c3)o2)c1C#N` yielded an inhibition of 15.5%. `CCO/C=C1\C(=O)N(c2ccccc2)C(=O)c2ccccc21` showed an inhibition of -1.51%. Work on `COC(=O)[C@H](C)NC(=O)NC(C)CCc1ccccc1` (some centres not stated) yielded an inhibition of 13.4%. For `CC(=O)N(c1ccc2oc(=O)sc2c1)S(=O)(=O)c1cccs1`, the inhibition was 21.6%. With `O=C(NCc1cccnc1)c1cc([N+](=O)[O-])ccc1N1CCOCC1` the inhibition was 4.23%. For `CCn1c(CSc2nc3ccccc3s2)nnc1SCC(=O)c1ccc(Cl)cc1`, the inhibition was 11.1%. For `Cc1ccc(C(=O)Oc2cc(N)n(S(=O)(=O)c3ccc(C)cc3)n2)cc1`, the inhibition was -3.58%. `CCOC(=O)N1CCN(S(=O)(=O)c2ccc(C(=O)Nc3sc4c(c3C#N)CCC4)cc2)CC1` gave an inhibition of 4.62%. In the case of `COc1ccc(C=O)cc1OS(=O)(=O)c1ccc(NC(C)=O)cc1`, the inhibition was 4.39%. `O=C1CC(N(Cc2ccco2)C(=O)Nc2ccc(F)cc2)C(=O)N1c1ccc(F)cc1` (configuration not stated) was tested, and the inhibition was 23.6% (active). Work on `CCC(=O)N/C(N)=N/c1nc(C)c2cc(C)c(C)cc2n1` yielded an inhibition of 7.6%. `CCn1c(SCC(=O)N2CCCC2)nnc1-c1ccc(S(=O)(=O)N2CCCCCC2)cc1` showed an inhibition of 17.8%. Compound `O=C(NCCCc1ccccc1)c1ccncc1` has an inhibition of -1.01%. `Cc1cccc(C)c1-n1c(C)cc(/C=N/NC(=O)CSc2ncccn2)c1C` gave an inhibition of 4.32%. With `O=C(COC(=O)c1ccccc1NC(=O)c1ccco1)NCc1ccc2c(c1)OCO2` the inhibition was -2.79%. In the case of `CCOC(=O)c1sc2nccc(N(C)C)c2c1N=CN(C)C`, the inhibition was 6.88%. Compound `COc1ccc(C(=O)NC(=S)Nc2ccc(N3CCOCC3)c(Cl)c2)cc1[N+](=O)[O-]` has an inhibition of 14.5%. Work on `Cc1ccc(C(=O)c2cc3c(cc2[N+](=O)[O-])OCCO3)cc1` yielded an inhibition of 1.34%. `CCCCCc1ccc(CC(=O)O)cc1` was tested, and the inhibition was 3%. For `O=C(O)C1CCN(C(=O)CSc2nc3ccccc3s2)CC1`, the inhibition was -1.91%. Compound `O=C1NC(=S)S/C1=C\c1coc2ccccc2c1=O` has an inhibition of 14.4%. With `CC(NC(=O)c1ccccc1Cl)C(=O)O` (configuration not stated) the inhibition was -7.3%. `CCOC(=O)c1sc2nc3c(SCCC#N)cc(C(=O)c4cc(F)ccc4O)cn3c(=O)c2c1C` showed an inhibition of 2.71%.
